Experimental data from PubChem BioAssay.
Calls of active or inactive are those of the source.

Experiments:
[1] = E. coli DRC41 culture turbidity changes, primary screen, E. coli filamentation inducer project, strain DRC41, OD650, 48 h (AID 1152);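 further: E. coli MC1000 strain DRC41 lacking acrAB efflux pump and sulA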; details: E. coli DRC41 (acrAB sulA), higher = more signal, called active from +8 up or from −8 down
[2] = small-molecule binders of probe aLefty1, primary screen, biochemical, small-molecule microarray, 635/667 nm fluorescence (AID 1153); details: higher = more signal;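 further: score merges spot fluorescence with signal-to-noise ratio from the scanned slide images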
[3] = PSAC antagonists in infected red cells, primary screen, cell-based, P. falciparum Indochina, OD700, 1 h (AID 1154); details: P. falciparum Indochina infected RBC osmotic lysis, higher = more signal, called active from +8 up or from −8 down
[4] = PSAC antagonists in infected red cells, primary screen, cell-based, P. falciparum Indochina, OD700, 2 h (AID 1155);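 further: lysis reports solute entry through the parasite surface anion channel PSAC; channel blockers reduce lysis of infected cells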; details: P. falciparum Indochina infected erythrocytes, osmotic lysis OD700; higher = more signal, called active from +8 up or from −8 down
[5] = osmotic lysis modulators in infected erythrocytes, primary screen, PSAC antagonist project, cell-based, P. falciparum Indochina, OD700, 3 h (AID 1156); details: higher = more signal, called active from +8 up or from −8 down
[6] = PSAC antagonists in infected red cells, primary screen, cell-based, P. falciparum Indochina, OD700, 18 h (AID 1157); details: P. falciparum Indochina infected erythrocytes, osmotic lysis OD700, 18 h; higher = more signal, called active from +8 up or from −8 down
[7] = modulators of S6 phosphorylation in cells, primary screen, cell-based, A549, cytoblot, luminescence, serum-stimulated (AID 1158); details: A549 phospho-S6 cytoblot, 5 h, higher = more signal;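 further: serum-stimulated A549 lung adenocarcinoma cells; signal is phosphorylated S6 detected by cytoblot immunostaining with HRP secondary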
[8] = molecular target: NADPH oxidase 2 (Homo sapiens) (UniProt P04839); assay: NOX2-dependent H2O2 signal modulators, primary screen, NOX inhibitor project, cell-based, HEK293-NOX2, PMA-stimulated, Amplex Red fluorescence (AID 1159); details: 45 min, higher = more signal, called active from +8 up or from −8 down; further: test concentration not given here
[9] = molecular target: NADPH oxidase 4 (Homo sapiens) (UniProt Q9NPH5); assay: NOX4-dependent H2O2 signal modulators, primary screen, NOX inhibitor project, cell-based, HEK293-NOX4, tetracycline-induced, Amplex Red fluorescence (AID 1160); details: 45 min, higher = more signal, called active from +8 up or from −8 down
[10] = molecular target: NADPH oxidase 5 (Homo sapiens) (UniProt Q96PH1); assay: NOX5-dependent H2O2 signal modulators, primary screen, NOX inhibitor project, cell-based, HEK293-NOX5, Amplex Red fluorescence (AID 1161); details: HEK293-NOX5, ionomycin, 45 min, higher = more signal
[11] = A549 cell viability effects, profiling panel, calcein-AM fluorescence, 48 h, basal (AID 1162); details: higher = more signal; further: test concentration not given here
[12] = adipocyte viability effects, profiling panel, cell-based, 3T3-L1 adipocytes, calcein-AM fluorescence, 48 h, basal (AID 1163); details: 3T3-L1 adipocytes viability, higher = more signal; further: test concentration not given here
[13] = HepG2 cell viability effects, profiling panel, calcein-AM fluorescence, 48 h, basal (AID 1164); details: higher = more signal; further: test concentration not given here
[14] = MM1S cell viability effects, profiling panel, calcein-AM fluorescence, 48 h, basal (AID 1165); details: higher = more signal;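 further: viability of MM1S multiple myeloma cells under basal unstimulated conditions; test concentration not given here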
[15] = basal RPMI8226 viability, no added stimulus, profiling panel, cell-based, calcein-AM fluorescence, 48 h, PK04 Diversity Set (AID 1166); details: RPMI8226 myeloma viability, higher = more signal;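 further: cells grown under basal conditions without added stimulus; test concentration not given here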
[16] = basal HepG2 mitochondrial membrane potential changes, profiling panel, cell-based, JC-1 fluorescence, 24 h, 100 nL compound (AID 1167); details: higher = more signal; further: test concentration not given here
[17] = basal 3T3-L1 adipocyte mitochondrial potential changes, profiling panel, cell-based, JC-1 fluorescence, 3T3-L1 adipocytes, 24 h, 100 nL compound (AID 1168); details: JC-1 mitochondrial fluorescence, higher = more signal, called active from +8 up or from −8 down; further: test concentration not given here
[18] = basal RPMI8226 mitochondrial membrane potential changes, profiling panel, cell-based, JC-1 fluorescence, 24 h, 100 nL compound (AID 1169); details: RPMI8226 myeloma, JC-1 mitochondrial potential fluorescence, higher = more signal; further: test concentration not given here
[19] = basal MM1S mitochondrial membrane potential changes, profiling panel, cell-based, JC-1 fluorescence, 24 h, 100 nL compound (AID 1170); details: higher = more signal; further: test concentration not given here
[20] = A549 lung cancer cell viability effects, profiling panel, resazurin fluorescence, 24 h, PK04 Diversity Set (AID 1171); details: higher = more signal, called active from +8 up or from −8 down; further: test concentration not given here

Chain of NADPH oxidase 5 (Homo sapiens) (Q96PH1 whole entry, looked up): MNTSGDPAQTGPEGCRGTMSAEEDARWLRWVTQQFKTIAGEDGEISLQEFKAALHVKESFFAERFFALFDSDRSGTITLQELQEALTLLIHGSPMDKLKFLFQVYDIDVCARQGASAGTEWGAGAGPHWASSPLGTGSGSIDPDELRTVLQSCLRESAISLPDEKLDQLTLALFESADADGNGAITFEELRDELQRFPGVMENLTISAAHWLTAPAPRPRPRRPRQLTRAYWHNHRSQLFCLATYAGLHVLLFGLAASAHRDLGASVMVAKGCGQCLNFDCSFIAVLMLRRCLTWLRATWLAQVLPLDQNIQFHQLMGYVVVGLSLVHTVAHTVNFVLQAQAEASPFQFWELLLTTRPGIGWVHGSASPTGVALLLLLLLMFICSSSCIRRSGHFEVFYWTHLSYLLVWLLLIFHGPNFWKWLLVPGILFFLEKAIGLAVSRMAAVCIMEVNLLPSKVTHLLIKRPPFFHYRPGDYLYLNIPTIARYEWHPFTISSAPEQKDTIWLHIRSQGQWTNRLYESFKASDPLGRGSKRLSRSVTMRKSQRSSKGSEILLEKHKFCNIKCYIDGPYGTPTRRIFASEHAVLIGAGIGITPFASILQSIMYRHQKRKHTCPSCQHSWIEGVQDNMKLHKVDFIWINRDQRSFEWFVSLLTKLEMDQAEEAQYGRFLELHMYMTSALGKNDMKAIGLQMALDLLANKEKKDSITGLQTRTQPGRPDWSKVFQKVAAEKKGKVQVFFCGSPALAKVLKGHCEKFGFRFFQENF
Chain of NADPH oxidase 2 (Homo sapiens) (P04839 whole entry, looked up): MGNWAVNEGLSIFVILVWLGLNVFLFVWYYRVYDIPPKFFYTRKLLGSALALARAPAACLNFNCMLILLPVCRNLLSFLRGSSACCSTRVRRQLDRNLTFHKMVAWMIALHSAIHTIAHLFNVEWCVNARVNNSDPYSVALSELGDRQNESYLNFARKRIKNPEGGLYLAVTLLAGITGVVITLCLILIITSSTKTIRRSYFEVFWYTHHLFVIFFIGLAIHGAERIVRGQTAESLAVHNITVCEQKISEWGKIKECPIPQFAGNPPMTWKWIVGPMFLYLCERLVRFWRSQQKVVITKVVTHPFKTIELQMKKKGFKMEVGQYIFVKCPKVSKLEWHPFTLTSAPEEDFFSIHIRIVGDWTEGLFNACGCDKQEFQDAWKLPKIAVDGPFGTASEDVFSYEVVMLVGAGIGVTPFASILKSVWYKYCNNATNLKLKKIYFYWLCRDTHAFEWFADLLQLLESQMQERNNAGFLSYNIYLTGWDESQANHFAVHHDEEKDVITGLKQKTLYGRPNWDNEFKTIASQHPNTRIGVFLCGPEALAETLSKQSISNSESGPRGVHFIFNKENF
Chain of NADPH oxidase 4 (Homo sapiens) (Q9NPH5 whole entry, looked up): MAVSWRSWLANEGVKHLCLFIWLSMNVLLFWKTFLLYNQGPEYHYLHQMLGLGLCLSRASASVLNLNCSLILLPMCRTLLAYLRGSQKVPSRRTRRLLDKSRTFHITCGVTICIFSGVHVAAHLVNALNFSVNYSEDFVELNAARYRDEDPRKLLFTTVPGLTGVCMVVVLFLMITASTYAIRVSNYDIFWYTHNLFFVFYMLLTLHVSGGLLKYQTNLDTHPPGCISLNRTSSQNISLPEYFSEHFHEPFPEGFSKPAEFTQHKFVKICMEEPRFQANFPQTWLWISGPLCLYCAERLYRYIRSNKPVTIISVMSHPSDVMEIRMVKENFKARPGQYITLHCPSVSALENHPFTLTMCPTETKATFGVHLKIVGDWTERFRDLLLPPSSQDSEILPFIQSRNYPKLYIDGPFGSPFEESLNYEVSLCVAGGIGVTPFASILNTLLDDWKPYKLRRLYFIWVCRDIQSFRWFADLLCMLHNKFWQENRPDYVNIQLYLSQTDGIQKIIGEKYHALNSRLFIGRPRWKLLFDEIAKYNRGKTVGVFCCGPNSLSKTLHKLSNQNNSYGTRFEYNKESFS

SMILES	z-score [1]	composite z-score [2]	z-score [3]	z-score [4]	z-score [5]	z-score [6]	z-score [7]	z-score [8]	z-score [9]	z-score [10]	z-score [11]	z-score [12]	z-score [13]	z-score [14]	z-score [15]	z-score [16]	z-score [17]	z-score [18]	z-score [19]	z-score [20]
O=C1[C@]2(CO)C=C(Br)[C@@H](C[C@@H]2c2ccccc2)[C@@]12CO2	0.168 (inactive)	-0.188	0.0883 (inactive)	0.0579 (inactive)	-0.533 (inactive)	-0.187 (inactive)	-0.364	0.538 (inactive)	0.662 (inactive)	-0.211	-0.425	0.364	-0.421	-2.22	-2.68	-1.66	-0.435 (inactive)	0.278	-1.14	0.359 (inactive)
COCCCNC(=O)[C@@]1(c2ccc([N+](=O)[O-])cc2)CC(=O)N(CC23CC4CC(CC(C4)C2)C3)[C@@H]1c1ccc(CO)cc1	0.697 (inactive)	0.616	4.55 (inactive)	0.958 (inactive)	1.47 (inactive)	0.888 (inactive)	0.0694	-0.237 (inactive)	-1.44 (inactive)	-1.74	-0.995	0.109	0.198	-1.93	-2.42	0.461	-0.381 (inactive)	0.0554	-0.784	-0.968 (inactive)
CC(C)C[C@@H]1NC(=O)[C@@H]2C[C@H](C(=O)NCCCCCC[N+](C)(C)C)[C@H](c3ccc(O)cc3)N2C1=O	0.55 (inactive)	0.127	3.47 (inactive)	0.637 (inactive)	-1.96 (inactive)	0.227 (inactive)	-0.274	0.994 (inactive)	0.763 (inactive)	0.75	-0.633	-0.77	0.145	0.305	0.996	-0.595	0.566 (inactive)	-0.815	-0.39	0.0131 (inactive)
CC(C)C(=C=CC[C@@H](O)c1ccccc1OCCO)C[C@@H](O)c1ccccn1	-0.258 (inactive)	0.0437	6.05 (inactive)	1.2 (inactive)	0.611 (inactive)	0.774 (inactive)	-0.632	0.216 (inactive)	-0.725 (inactive)	-1.6	-0.158	0.0388	-0.0925	-0.757	0.0845	-0.687	-0.425 (inactive)	-0.0863	-0.0458	0.248 (inactive)
C=CCN1C(=O)[C@]2(O[C@H](CCO)[C@@H]([Si](C)(C)c3ccc(OC)cc3)[C@@H]2C)c2cc(NC(=O)[C@H](C)O)ccc21	-0.589 (inactive)	0.174	9.01 (active)	2.65 (inactive)	-0.212 (inactive)	1.43 (inactive)	1.23	0.911 (inactive)	1.26 (inactive)	0.375	-1.18	0.449	-1.92	-2.85	-4.33	-1.55	-0.612 (inactive)	-1.03	-0.061	-0.848 (inactive)
O=C1C2C=CC(C(O)c3ccc(-c4ccccc4)s3)N(n3cnnc3)C2C(=O)N1Cc1ccccc1 (stereo not given)	-0.613 (inactive)	0.284	2.44 (inactive)	1.41 (inactive)	0.605 (inactive)	0.832 (inactive)	0.0424	-0.547 (inactive)	-0.149 (inactive)	-0.918	-0.787	-0.293	-0.638	-0.593	-1.87	-0.666	-0.878 (inactive)	-0.128	0.871	-1 (inactive)
O=C1O[C@H](c2ccccc2)[C@H](c2ccccc2)N2[C@H]1[C@@H](C(=O)NC[C@H](O)c1ccccc1)[C@]1(C(=O)Nc3ccc(C#CCCO)cc31)[C@H]2c1ccc(O)cc1	0.39 (inactive)	-0.293	0.211 (inactive)	-0.709 (inactive)	-0.317 (inactive)	-1.23 (inactive)	1.21	-0.687 (inactive)	0.0169 (inactive)	-3.93	0.102	1.09	-0.975	0.245	-0.155	-0.72	0.0782 (inactive)	0.626	0.000313	0.024 (inactive)
C=CC(=C)C1=CCO[C@@H]1[C@H]1CCCN1S(=O)(=O)c1ccccc1[N+](=O)[O-]	0.279 (inactive)	-0.148	2.97 (inactive)	0.577 (inactive)	0.544 (inactive)	0.281 (inactive)	-0.031	0.516 (inactive)	1.06 (inactive)	0.77	-0.387	1.19	0.324	-1.69	-1.07	0.248	-0.736 (inactive)	-0.112	-0.233	0.707 (inactive)
N#Cc1ccc(NN2C(C(O)c3cccs3)C=CC3C(=O)N(c4ccccc4)C(=O)C32)cc1 (stereo not given)	-0.127 (inactive)	0.0262	5.65 (inactive)	-0.131 (inactive)	0.832 (inactive)	-0.741 (inactive)	0.578	-2.12 (inactive)	-5.34 (inactive)	-3.05	0.594	-0.327	1.01	-0.0964	-0.598	-0.307	-0.0937 (inactive)	0.49	-0.218	0.234 (inactive)
COC(=O)[C@@]1(Cc2ccccc2)[C@H]2c3cc(C(=O)N4CCCC4)n(Cc4ccc(C)o4)c3C[C@H]2CN1C(=O)c1ccccc1	-1.71 (inactive)	0.198	1.63 (inactive)	0.547 (inactive)	0.278 (inactive)	0.52 (inactive)	-0.504	-0.254 (inactive)	-0.867 (inactive)	-1.17	-1.25	0.726	0.252	-1.47	-2.33	1.78	-0.753 (inactive)	-1.02	-0.449	-0.646 (inactive)
COc1ccc(C(=O)Nc2cccc(CN3C(=O)[C@]4(O[C@H](CC(=O)N5CCC[C@H]5CO)[C@@H]([Si](C)(C)c5ccc(OC)cc5)[C@@H]4C)c4ccccc43)c2)cc1	0.0295 (inactive)	-0.012	4.29 (inactive)	1.45 (inactive)	-0.546 (inactive)	0.451 (inactive)	1.97	2.73 (inactive)	1.65 (inactive)	4.27	-0.806	0.902	-3.13	-2.71	-4.33	-1.73	0.248 (inactive)	-1.1	-1.64	-2.2 (inactive)
O=c1oc(-c2ccccc2)nc2cc(Br)ccc12	0.311 (inactive)	-0.0099	3.27 (inactive)	0.635 (inactive)	-1.02 (inactive)	0.845 (inactive)	-0.29	0.377 (inactive)	-0.138 (inactive)	-0.291	-0.423	0.111	0.659	-1.99	-0.633	-0.773	0.67 (inactive)	-0.0586	0.873	-0.141 (inactive)
COCCOC(=O)N1C(=O)[C@@]2(c3cc(C#CC4(O)CCCCCC4)ccc31)[C@H](C(=O)N1CCCCCCC1)[C@H]1C(=O)O[C@H](c3ccccc3)[C@H](c3ccccc3)N1[C@@H]2c1ccccc1OCCO	0.139 (inactive)	2.53	1.04 (inactive)	1.53 (inactive)	1.05 (inactive)	1.07 (inactive)	0.535	0.528 (inactive)	-0.409 (inactive)	1.29	0.424	1.64	0.504	-0.658	-1.87	-0.679	0.656 (inactive)	-0.658	-0.987	-1.1 (inactive)
COCCOC(=O)N1C(=O)[C@@]2(c3cc(C#CCC(C(=O)OC)C(=O)OC)ccc31)[C@H](c1ccccc1OCCO)N1[C@H](c3ccccc3)[C@H](c3ccccc3)OC(=O)[C@H]1[C@@H]2C(N)=O	0.483 (inactive)	0.479	7.64 (inactive)	2.55 (inactive)	0.678 (inactive)	1.42 (inactive)	-0.127	0.821 (inactive)	0.383 (inactive)	-1.85	0.597	0.0915	-1.58	-3.4	-4.17	-0.603	1.69 (inactive)	-0.986	-1.84	-0.212 (inactive)
COC(=O)[C@@]1(Cc2ccccc2)[C@H]2c3cc(C(=O)N4CCCC4)n(C)c3C[C@H]2CN1C(=O)c1ccccc1	-0.308 (inactive)	0.321	1.54 (inactive)	-0.0273 (inactive)	0.835 (inactive)	0.396 (inactive)	-0.0948	-0.153 (inactive)	-0.653 (inactive)	-1.45	-1.14	0.167	-1.24	0.143	-0.284	0.533	-0.469 (inactive)	-0.0143	-0.827	-0.526 (inactive)
C=C(COC)/C(=C/C[C@H](OC(=O)c1ccncc1)c1cccc(OCCO)c1)c1cc(C(=O)OC)ccc1OC	0.395 (inactive)	0.132	13.5 (active)	2.26 (inactive)	2.48 (inactive)	0.773 (inactive)	-0.625	0.32 (inactive)	0.00792 (inactive)	-1.51	0.404	0.987	-0.0353	-1.15	-0.686	1.51	0.246 (inactive)	-0.351	0.0566	1.14 (inactive)
CN1C(=O)C2C=CC(C(O)c3ccccn3)N(Nc3ccccc3)C2C1=O (stereo not given)	-0.434 (inactive)	-0.093	0.844 (inactive)	1.09 (inactive)	-0.197 (inactive)	1.12 (inactive)	-0.669	-1.35 (inactive)	-4.52 (inactive)	-2.9	0.169	-0.103	-0.164	-0.309	0.497	-0.562	-0.234 (inactive)	0.184	0.0223	-0.205 (inactive)
